For 67 compounds, cytotoxicity call results are on record in the antibiotic and cytotoxicity screens of Wong et al. (2023).

Screen size: about 39,000 compounds; about 1,500 (3.8%) were called active. This excerpt belongs to a sample that is enriched for actives.

The test system of this experiment is HSkMC (human skeletal muscle cells). Kind of experiment: cytotoxicity call (relative viability < 0.9). The conditions noted are these: 10 µM.
As for `O=C(C[C@H]1CC[C@@H]2[C@H](COC[C@H](O)CN2S(=O)(=O)c2ccc(F)cc2)O1)NCCN1CCCCC1`, the cytotoxicity call was “inactive”. With `C[C@H](CO)N1C[C@H](C)[C@H](CN(C)S(=O)(=O)c2cn(C)cn2)Oc2ccc(NS(=O)(=O)c3ccccc3)cc2CC1=O`, the cytotoxicity call was “inactive”. Turning to `C[C@@H]1CN([C@@H](C)CO)C(=O)c2cccc(NC(=O)c3cnccn3)c2O[C@@H]1CN(C)S(=O)(=O)c1ccc(Cl)cc1`, the cytotoxicity call is “inactive”. As for `O=C(C[C@H]1CC[C@H]2[C@@H](COC[C@H](O)CN2S(=O)(=O)c2ccccc2)O1)NCCN1CCCCC1`, the entry is “inactive”; as for `Cc1ccc(F)cc1NC(=O)[C@@H](C)N`, “inactive”. `C[C@H](CO)N1C[C@H](C)[C@H](CN(C)Cc2ccc(Cl)c(Cl)c2)Oc2ccc(NC(=O)Nc3ccc(F)cc3)cc2C1=O`: the cytotoxicity call was “active”. In the case of `COC(=O)c1c2oc(c1C(=O)OC)C(=O)N[C@H](Cc1ccccc1)Cn1cc(nn1)CNC(=O)[C@H](Cc1ccccc1)NC(=O)N[C@@H](CO)CC2`, the cytotoxicity call is “inactive”. Take `C[C@H](N)C(=O)N1CCc2ccccc2C1`: the cytotoxicity call was “inactive”. For the compound `CC1(C)CCC(c2ccc(Cl)cc2)=C(CN2CCN(c3ccc(C(=O)NS(=O)(=O)c4ccc(N[C@H](CCN5CCOCC5)CSc5ccccc5)c(S(=O)(=O)C(F)(F)F)c4)cc3)CC2)C1`, the cytotoxicity call was “active”. With `C[C@H]1CN([C@@H](C)CO)C(=O)c2cccc(NC(=O)Nc3ccc(C(F)(F)F)cc3)c2O[C@H]1CN(C)Cc1ccc(Oc2ccccc2)cc1`, the cytotoxicity call is “active”. Regarding `CO[C@H]1O[C@H](CO)[C@@H](OC(=O)Nc2ccc3c(c2)OCO3)[C@H](OC(=O)Nc2ccc3c(c2)OCO3)[C@@H]1OC(=O)Nc1ccc2c(c1)OCO2`, the cytotoxicity call is “inactive”.

Regarding `COC[C@H]1CNN1C(=O)c1cc(C)oc1C`, the cytotoxicity call is “inactive”. `CN1C(=O)c2cc(NC(=O)C3CCOCC3)ccc2OC[C@@H]2O[C@H](CC(=O)NCc3ccccc3F)CC[C@H]21`: the cytotoxicity call was “inactive”. In the case of `Cc1ccc(S(=O)(=O)Nc2ccc3c(c2)C(=O)N([C@H](C)CO)C[C@H](C)[C@H](CN(C)Cc2ccncc2)OCCCC[C@H](C)O3)cc1`, the cytotoxicity call is “inactive”. To `COc1ccc(-c2oc3cc(O[C@@H]4O[C@@H](C)[C@H](O)[C@@H](O)[C@H]4O)cc(O)c3c(=O)c2O[C@@H]2O[C@H](CO)[C@@H](O)[C@H](O)[C@H]2O)cc1` belongs “inactive”; to `C/C=C/c1ccc2c(c1)O[C@@H](CN(C)S(=O)(=O)c1ccc(C)cc1)[C@@H](C)CN([C@@H](C)CO)S2(=O)=O`, “inactive”.

With `C[C@@H]1CN([C@@H](C)CO)C(=O)Cc2cc(NC(=O)C3CCCCC3)ccc2O[C@@H]1CN(C)Cc1ccc(Cl)c(Cl)c1`, the cytotoxicity call is “active”. Regarding `CN(C)Cc1cn(CC[C@@H]2CC[C@H](N)[C@H](CO)O2)nn1`, the cytotoxicity call is “inactive”. As for `O=C(O[C@@H]1O[C@H]2COC(=O)c3cc(O)c(O)c(O)c3-c3c(cc(O)c(O)c3O)C(=O)O[C@@H]([C@H]1O)[C@@H]2O)c1cc(O)c(O)c(O)c1`, the entry is “inactive”; as for `O=C1OC(c2cc(I)c(O)c(I)c2)(c2cc(I)c(O)c(I)c2)c2ccccc21`, “inactive”; as for `Cc1c(C(=O)Nc2ccc(Oc3ccnc4cc(OCC(C)(C)O)ccc34)c(F)c2)c(=O)n(-c2ccccc2)n1C`, “active”. For `C[C@@H]1CN([C@@H](C)CO)C(=O)c2cc(NC(=O)C3CC3)ccc2O[C@H]1CN(C)S(=O)(=O)c1ccccc1`, the cytotoxicity call was “inactive”. Consider `Cc1noc(C)c1S(=O)(=O)Nc1ccc2c(c1)C(=O)N([C@@H](C)CO)C[C@@H](C)[C@@H](CN(C)C(=O)Nc1cccc3ccccc13)OCCCC[C@H](C)O2`, for which the cytotoxicity call is “inactive”. To `CO[C@H](CN(C)S(=O)(=O)c1cccc(Cl)c1)[C@@H](C)CN([C@H](C)CO)S(=O)(=O)c1ccc(Cl)cc1` belongs “inactive”; to `C[C@H](O)c1nc(=O)c2ccccc2[nH]1`, “inactive”. To `C[C@H]1CN([C@@H](C)CO)C(=O)Cc2cc(NC(=O)CCCCCC(=O)Nc3ccccc3N)ccc2O[C@H]1CN(C)S(C)(=O)=O` belongs “inactive”.

Turning to `COCC#Cc1cnc2c(c1)C(=O)N([C@H](C)CO)C[C@@H](C)[C@@H](CN(C)C(=O)c1cnccn1)O2`, the cytotoxicity call was “inactive”. For the compound `C[C@@H]1CN([C@@H](C)CO)C(=O)c2cc(NC(=O)Nc3ccc(F)cc3)ccc2O[C@@H](C)CCCCO[C@@H]1CN(C)C(=O)CCCN(C)C`, the cytotoxicity call was “inactive”.

For the compound `CC(=O)N[C@@H](Cc1ccccc1)C(=O)NN`, the cytotoxicity call is “inactive”.

On to `C=C1C(=O)OC2C1CCC(C)=CCCC1(C)OC21` (configuration not stated), for which the cytotoxicity call is “active”. Turning to `O=C(NCCN1CCCC1)[C@H]1[C@H](CO)[C@H]2Cn3c(cccc3=O)[C@@H]1N2C(=O)c1ccccc1`, the cytotoxicity call is “inactive”. Take `COCC#Cc1cnc2c(c1)C(=O)N([C@@H](C)CO)C[C@@H](C)[C@@H](CN(C)C(=O)CN1CCOCC1)O2`: the cytotoxicity call was “inactive”. To `COC(=O)C1CCN(S(=O)(=O)c2c(C)n(C)c(=O)n(C)c2=O)CC1` belongs “inactive”; to `C[C@@H]1CN([C@H](C)CO)C(=O)c2cc(NC(=O)NC3CCCCC3)ccc2O[C@@H](C)CCCCO[C@@H]1CN(C)Cc1ccc(C(F)(F)F)cc1`, “inactive”. To `C[C@@H]1CN([C@@H](C)CO)C(=O)Cc2cc(NS(C)(=O)=O)ccc2O[C@@H]1CN(C)C(=O)Nc1ccc2c(c1)OCO2` belongs “inactive”. Take `C[C@@H]1CCCCO[C@H](CN(C)Cc2ccc(Cl)c(Cl)c2)[C@H](C)CN([C@@H](C)CO)C(=O)c2cc(NC(=O)CCC(F)(F)F)ccc2O1`: the cytotoxicity call is “inactive”. Take `Oc1cc(O)c2c(c1)OC(c1cc(O)c(O)c(O)c1)C(O)C2c1c(O)cc(O)c2c1OC(c1cc(O)c(O)c(O)c1)C(O)C2c1c(O)cc(O)c2c1OC(c1cc(O)c(O)c(O)c1)C(O)C2` (configuration not stated): the cytotoxicity call is “inactive”. To `C[C@@H]1CCCCO[C@H](CN(C)Cc2ccc(C(F)(F)F)cc2)[C@H](C)CN([C@@H](C)CO)C(=O)c2cc(NS(=O)(=O)c3ccccc3)ccc2O1` belongs “inactive”; to `COC1CC(OC2C(C)OC(OC3C(C)=CCC4CC(CC5(C=CC(C)C(C6CCCCC6)O5)O4)OC(=O)C4C=C(C)C(O)C5OCC(=CC=CC3C)C45O)CC2OC)OC(C)C1O` (configuration not stated), “inactive”; to `C[C@H]1CN([C@@H](C)CO)C(=O)c2cc(NS(=O)(=O)c3ccccc3)ccc2O[C@@H]1CN(C)Cc1ccc(Cl)c(Cl)c1`, “inactive”.

With `C[C@@H]1CCCCO[C@H](CN(C)C(=O)Nc2ccc(F)cc2)[C@@H](C)CN([C@@H](C)CO)C(=O)c2cc(NC(=O)Nc3ccccc3)ccc2O1`, the cytotoxicity call was “inactive”. For the compound `Cc1noc(C)c1NC(=O)Nc1ccc2c(c1)CC(=O)N([C@@H](C)CO)C[C@@H](C)[C@H](CN(C)Cc1ccc(C(=O)Nc3ccccc3N)cc1)O2`, the cytotoxicity call is “inactive”. As for `C[C@@H]1CCCCO[C@H](CN(C)C(=O)CCC(F)(F)F)[C@H](C)CN([C@@H](C)CO)C(=O)c2cc(NC(=O)Nc3ccc4c(c3)OCO4)ccc2O1`, the cytotoxicity call is “inactive”. As for `C[C@H](CO)N1C[C@H](C)[C@@H](CN(C)Cc2ccc(-c3ccccc3)cc2)Oc2ccc(NC(=O)Nc3ccccc3)cc2CC1=O`, the entry is “inactive”. As for `COc1ccc(NC(=O)Nc2ccc3c(c2)CC(=O)N([C@H](C)CO)C[C@H](C)[C@H](CN(C)Cc2ccc(C(F)(F)F)cc2)O3)cc1`, the cytotoxicity call was “inactive”. Regarding `O=C(Oc1ccccc1C(=O)O)c1ccccc1O`, the cytotoxicity call was “inactive”. To `COc1ccc(CN(C)C[C@H]2OCCCC[C@H](C)Oc3ccc(NC(=O)Nc4ccc5c(c4)OCO5)cc3C(=O)N([C@@H](C)CO)C[C@H]2C)cc1` belongs “inactive”; to `COc1ccc(NC(=O)Nc2ccc3c(c2)C(=O)N([C@H](C)CO)C[C@@H](C)[C@@H](CN(C)Cc2ccc(C(F)(F)F)cc2)OCCCC[C@@H](C)O3)cc1`, “active”; to `C[C@H]1CN([C@@H](C)CO)C(=O)c2cccc(NS(=O)(=O)c3cccs3)c2O[C@H]1CN(C)S(=O)(=O)c1ccc(F)cc1`, “inactive”. With `Nc1ncnc2c1c(-c1ccc(Cl)cc1)nn2-c1cccc(-c2cnnn2Cc2cccc(-c3ccccc3)c2)c1`, the cytotoxicity call is “active”.

As to `Cc1noc(C)c1NC(=O)Nc1cccc2c1O[C@H](CN(C)S(C)(=O)=O)[C@@H](C)CN([C@H](C)CO)C2=O`, the cytotoxicity call was “inactive”. On to `COc1ccc(C#Cc2ccc([C@@H]3[C@H](CO)N4CCCCN(S(=O)(=O)c5cn(C)cn5)C[C@@H]34)cc2)cc1`, for which the cytotoxicity call is “inactive”. Regarding `COc1ccccc1C(=O)Nc1ccc2c(c1)C(=O)N(C)[C@@H]1CC[C@H](CC(=O)NCc3ccc(Cl)c(Cl)c3)O[C@H]1CO2`, the cytotoxicity call is “inactive”. For the compound `O=C(C[C@H]1CC[C@@H]2[C@H](COC[C@H](O)CN2S(=O)(=O)c2cccc(F)c2)O1)NCCCN1CCOCC1`, the cytotoxicity call was “inactive”. Turning to `C[C@H]1CCCCO[C@H](CN(C)CC2CC2)[C@@H](C)CN([C@@H](C)CO)C(=O)c2cc(NC(=O)Nc3ccc(C(F)(F)F)cc3)ccc2O1`, the cytotoxicity call was “inactive”. To `COc1ccc(NC(=O)Nc2ccc3c(c2)C(=O)N([C@@H](C)CO)C[C@H](C)[C@H](CN(C)Cc2ccc(Cl)c(Cl)c2)OCCCC[C@@H](C)O3)cc1` belongs “inactive”; to `COc1cc(C(=O)N2CCC(N3CCN(C)CC3)CC2)ccc1Nc1ncc2c(n1)N(C)c1ccccc1C(=O)N2C`, “inactive”; to `CC[C@@H](C)SSc1ncc[nH]1`, “active”.

Take `C[C@@H]1CN([C@H](C)CO)C(=O)CCCn2nncc2CO[C@H]1CN(C)C(=O)Nc1cccc(C(F)(F)F)c1`: the cytotoxicity call is “inactive”. To `COc1ccc(CN(C)C[C@H]2Oc3ccc(NS(C)(=O)=O)cc3C(=O)N([C@@H](C)CO)C[C@@H]2C)cc1` belongs “inactive”; to `COc1ccc(NC(=O)Nc2cccc3c2O[C@H](CN(C)Cc2ccc(-c4ccccc4)cc2)[C@@H](C)CN([C@H](C)CO)C3=O)cc1`, “inactive”; to `Cc1noc(C)c1NC(=O)Nc1ccc2c(c1)C(=O)N([C@H](C)CO)C[C@H](C)[C@@H](CN(C)C(=O)Nc1cccc3ccccc13)OCCCC[C@H](C)O2`, “inactive”.

With `O=C(C[C@@H]1CC[C@H]2[C@@H](COC[C@@H](O)CN2S(=O)(=O)c2ccccc2)O1)NCCN1CCCC1`, the cytotoxicity call is “inactive”. To `CCn1cc(-c2ccnc3[nH]c(-c4cccc(CN(C)C)c4)cc23)c(-c2ccc(NC(=O)N(C)C)cc2)n1` belongs “active”. `C[C@@H]1CN([C@H](C)CO)C(=O)c2cc(NC(=O)NC3CCCCC3)ccc2O[C@@H](C)CCCCO[C@H]1CN(C)S(=O)(=O)c1cccs1`: the cytotoxicity call was “inactive”. Regarding `C[C@@H]1CN([C@H](C)CO)C(=O)c2cc(NC(=O)c3ccncc3)ccc2O[C@H]1CN(C)S(=O)(=O)c1ccc(F)cc1`, the cytotoxicity call was “inactive”. To `C[C@@H]1CN([C@@H](C)CO)C(=O)c2cc(NC(=O)Nc3ccc(F)cc3)ccc2O[C@@H](C)CCCCO[C@@H]1CN(C)CC1CCCCC1` belongs “active”.
